Inconclusive results are not listed. Activity calls are given as the source filed them. Unless noted, how the calls were made is not given here.

The text below walks through data of PubChem BioAssay (NCATS).

Assay [1] in a line: qHTS profiling of the MIPE4 collection as inhibitors of Plasmodium falciparum (3D7) proliferation (AID 743344).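 Further: scaled between DMSO vehicle wells and 0.29 µM artemisinin as full inhibition.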 The settings on record: P. falciparum 3D7 in erythrocytes, SYBR Green DNA fluorescence, 72 h; at 28.5 µM unless noted. The gist of the method: (§1)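 Parasite DNA was quantified by SYBR Green I fluorescence (ex 485, em 535 nm) after overnight lysis in saponin/Triton buffer at room temperature. Cultures at 0.3% parasitemia and 2.5% hematocrit were first exposed to compound for 72 h at 37 C; signals were normalised to artemisinin (0.29 uM) and vehicle wells.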

A short description of assay [2]: qHTS profiling of the MIPE4 collection as inhibitors of Plasmodium falciparum (DD2) proliferation (AID 743345). The settings on record: P. falciparum Dd2 in erythrocytes, SYBR Green DNA, 72 h; at 28.5 µM unless noted. The gist of the method: as §1
The nature of assay [3]: qHTS profiling of the MIPE4 collection as inhibitors of Plasmodium falciparum (DD2) proliferation (Rep 2) (AID 743346). To be noted: P. falciparum Dd2 in erythrocytes, SYBR Green DNA, 72 h; at 28.5 µM unless noted. The gist of the method: as §1
Assay [4] can be described thus: High-throughput drug toxicity screening in the BPDCN cell line Gen2.2 (AID 1224824).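 Further: cells exposed to compounds for 48 h before reading.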 The settings on record: Gen2.2 BPDCN cells; at 45.8 µM (top of the series) unless noted. The method in brief: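 Readout is ATP luminescence from Gen2.2 cells after two days of drug exposure in serum-containing medium at 37 °C. Values express percent activity, with vehicle defining full signal and 9.2 uM bortezomib defining zero.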

A short description of assay [5]: High-throughput drug toxicity screening in the BPDCN cell line Cal-1 (AID 1224825). The settings on record: Cal-1 BPDCN cell viability, qHTS; at 45.8 µM (top of the series) unless noted. The gist of the method: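 CellTiter-Glo luminescence after 48 h compound exposure; percent activity scaled with DMSO as 100% and bortezomib (9.2 uM final) as 0%. Cal-1 cells seeded at 500/well in RPMI, 10% FBS, no phenol red.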

Assay [6] is described as follows: qHTS assay for measurement of the activity of small molecule inhibitors on Zika virus induced Caspase-3 activity in human iPSC derived neural progenitor cells (hNPCs) (AID 1224857; active means well fitted curve in the direction sought with a large enough effect; an effect the other way counts as inactive or inconclusive; further: % of control where 0% means no effect; nearly all actives have a fitted effect of over 65% in size). The gist of the method: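 Pretreat hNPCs with compound 1 h; infect ZIKV 2 FFU/cell; 6 h 37 C, 5% CO2; Caspase-Glo 3/7, 30 min RT; luminescence; normalize to no-virus and virus-only wells.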

The nature of assay [7]: qHTS profiling of the MIPE4 collection as inhibitors of Plasmodium falciparum (HB3) proliferation (AID 743347).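 Further: plate controls were DMSO vehicle wells for no effect and artemisinin wells for full effect.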 To be noted: P. falciparum HB3 in erythrocytes, SYBR Green DNA, 72 h; at 28.5 µM unless noted. The gist of the method: as §1
Assay [8] can be described thus: qHTS Assay for Identifying Gametocytocidal Compounds (AID 743244; active means well fitted curve in the direction sought with a large enough effect; an effect the other way counts as inactive or inconclusive; further: potency means the concentration at half of the fitted maximal effect;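 on max response: on the % scale 0 is the no-effect control and ±100 the full control effect; actives lower the fluorescent signal which means gametocytes are killed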). To be noted: P. falciparum 3D7 stage III-V gametocytes, alamarBlue, 72 h; max response: stronger effect = lower value. The method in brief:
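Compounds are pinned into medium, gametocytes (stage III–V, 3D7, 20,000 cells/well) added, and plates held 72 h at 37 °C in 5% CO2. AlamarBlue follows for 24 h before fluorescence reading.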

A short description of assay [9]: qHTS profiling for inhibitors of Plasmodium falciparum (3D7) proliferation (AID 743322).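 Further: infected erythrocytes exposed to compound for 72 h before lysis; 100% = DMSO vehicle wells and 0% = 0.29 µM artemisinin.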 To be noted: P. falciparum 3D7 proliferation; at 28.7 µM (top of the series). The method in brief:
as §1

The nature of assay [10]: qHTS profiling for inhibitors of Plasmodium falciparum (DD2) proliferation (AID 743323). The settings on record: lower = more inhibition; at 28.7 µM (top of the series). The gist of the method: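 Parasite DNA quantified by SYBR Green fluorescence (ex 485, em 535 nm) after saponin/Triton lysis and overnight dark incubation. Cultures: 0.3% parasitemia, 2.5% hematocrit, 72 h, 37 C; data scaled between DMSO and 0.29 uM artemisinin.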

Assay [11] is described as follows: qHTS profiling for inhibitors of Plasmodium falciparum (HB3) proliferation (AID 743324; active means well fitted curve in the direction sought with a large enough effect; an effect the other way counts as inactive or inconclusive;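 further: 100% = DMSO vehicle wells and 0% = artemisinin-treated control wells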). The settings on record: Plasmodium falciparum HB3 blood-stage proliferation; at 28.7 µM (top of the series). The gist of the method: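 SYBR Green fluorescence (485 ex/535 em) of lysed cultures, incubated overnight at room temperature in the dark, quantifies parasite DNA. Infected erythrocytes at 0.3% parasitemia and 2.5% hematocrit were exposed 72 h; values normalized to DMSO and 0.29 uM artemisinin controls.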

The nature of assay [12]: qHTS assay for measurement of the activity of small molecule inhibitors on Zika virus induced Caspase-3 activity in human astrocytoma cells (AID 1224859; active means well fitted curve in the direction sought with a large enough effect; an effect the other way counts as inactive or inconclusive;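 further: plate controls were ZIKV-infected untreated cells for no effect and uninfected cells for full effect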). The gist of the method:
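Human SNB-19 astrocytoma cells in RPMI 1640 with 10% FBS receive compound one hour ahead of Zika virus at 2 FFU/cell. After 6 h infection, caspase-3/7 activity is detected by Caspase-Glo luminescence.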

The compound `C=CC(=O)Nc1cccc(Oc2nc(Nc3ccc(N4CCN(C)CC4)cc3)ncc2Cl)c1` had a parasite growth, % of DMSO control in assay [1] of 8.39%. The compound also had a parasite growth remaining, % of DMSO control (lower = more inhibition) in assay [2] of 16.8%. This compound showed a parasite growth, % of control (lower = inhibition) in assay [3] of 34.6%. In assay [4], the cell viability, % of control (lower = more cytotoxic) turned out to be 8.16%. Further, in assay [5], the viability (% of control) worked out at 2.81%. Further, the Potency result in assay [6] was “inactive”.
As for `Cn1c2ccccc2c2c3c(c4c5ccccc5n(CCC#N)c4c21)CNC3=O`, the parasite growth, % of DMSO control in [1] was found to be 16%. In addition, in [2], the parasite growth remaining, % of DMSO control (lower = more inhibition) was 7.7%. In assay [3], the parasite growth, % of control (lower = inhibition) was determined as 30.7%. For the same compound, in assay [7], the growth, % of control turned out to be 54.6%. Moreover, in assay [4], the cell viability, % of control (lower = more cytotoxic) was 12.7%. Further, the viability (% of control) in [5] worked out at 15.7%. The Potency result in [6] was “inactive”.
Turning to `COc1cc(Nc2ncc(F)c(Nc3ccc4c(n3)N(COP(=O)(O)O)C(=O)C(C)(C)O4)n2)cc(OC)c1OC`, the parasite growth, % of DMSO control in [1] came to 19.5%. Besides, the parasite growth remaining, % of DMSO control (lower = more inhibition) in assay [2] was determined as 87.2%. Further, in assay [3], the parasite growth, % of control (lower = inhibition) is 22.9%. Besides, in assay [7], the growth, % of control is 11.1%. Moreover, in assay [4], the cell viability, % of control (lower = more cytotoxic) amounted to 56.3%. Also, the viability (% of control) in assay [5] was 10.3%. Further, the Potency entry in assay [6] is “inactive”.
Consider `CC=C1NC(=O)[C@H]2CSSCCC=C[C@H](CC(=O)N[C@H](C(C)C)C(=O)N2)OC(=O)[C@H](C(C)C)NC1=O`, for which the Potency in assay [8] is 0.59 µM (active). Moreover, the remaining parasite growth % (stronger effect = lower value) in [9] came to 95.6%. In addition, the activity, percent of control in assay [10] came to 92.5%. Moreover, the remaining proliferation (% of control), lower = more inhibition in assay [11] worked out at 98.4%. The compound also came in with a parasite growth, % of DMSO control in assay [1] of 5.8%. In assay [2], this compound registered a parasite growth remaining, % of DMSO control (lower = more inhibition) of 8.63%. The compound further gave a parasite growth, % of control (lower = inhibition) in assay [3] of 12.2%. Moreover, the growth, % of control in assay [7] worked out at 8.43%. Also, the cell viability, % of control (lower = more cytotoxic) in assay [4] is 5.71%. Also, the Potency result in assay [6] and in [12] was “inactive” throughout.
For `C=CC(=O)N1CCC[C@@H](n2nc(-c3ccc(Oc4ccccc4)cc3)c3c(N)ncnc32)C1`, the cell viability, % of control (lower = more cytotoxic) in assay [4] is 43.2%. In addition, the Potency result in [6] is “inactive”.
As for `Cc1cnc(-c2cnc(NCCNc3ccc(C#N)cn3)nc2-c2ccc(Cl)cc2Cl)[nH]1`, in assay [8], the max response was 11.2% (inactive). In addition, the remaining parasite growth % (stronger effect = lower value) in assay [9] amounted to 89%. In addition, in [10], the activity, percent of control turned out to be 90.2%. The remaining proliferation (% of control), lower = more inhibition in assay [11] came out at 53.7%. Besides, the parasite growth, % of DMSO control in assay [1] is 34.7%. For the same compound, the parasite growth remaining, % of DMSO control (lower = more inhibition) in assay [2] came to 76.5%. Also, the parasite growth, % of control (lower = inhibition) in [3] was found to be 40.9%. This compound displayed a growth, % of control in [7] of 27.2%. The cell viability, % of control (lower = more cytotoxic) in assay [4] was 229%. Besides, the Potency entry in assay [6] and in assay [12] was “inactive” throughout.
Regarding `CNC(=O)CN1CCC(Oc2cc3c(Nc4cccc(Cl)c4F)ncnc3cc2OC)CC1`, the parasite growth, % of DMSO control in [1] stood at 11.2%. In addition, the parasite growth remaining, % of DMSO control (lower = more inhibition) in assay [2] was 41.4%. In [7], this compound had a growth, % of control of 5.64%. Also, in assay [4], the cell viability, % of control (lower = more cytotoxic) was determined as 50.7%. In [5], the viability (% of control) came out at 7.61%. For the same compound, the Potency result in [6] is “inactive”.
The compound `CC1COC2(CCN(c3nc(=O)c4cc(C(F)(F)F)cc([N+](=O)[O-])c4s3)CC2)O1` (centres undefined) came in with a parasite growth, % of DMSO control in assay [1] of 20.5%. Also, in assay [2], the parasite growth remaining, % of DMSO control (lower = more inhibition) came to 70%. Moreover, the parasite growth, % of control (lower = inhibition) in assay [3] stood at 33.5%. The compound further gave a growth, % of control in assay [7] of 29.9%. The cell viability, % of control (lower = more cytotoxic) in assay [4] stood at 104%. In addition, the viability (% of control) in [5] stood at 110%. The Potency result in assay [6] was “inactive”.
Compound `Cc1cc(Nc2cc(CN3CCOCC3)c3nc(C)c(Cc4ccc(Cl)cc4F)n3n2)n[nH]1` came in with a parasite growth, % of DMSO control in [1] of 6.44%. In assay [2], this compound displayed a parasite growth remaining, % of DMSO control (lower = more inhibition) of 7.86%. In assay [3], this compound showed a parasite growth, % of control (lower = inhibition) of 12.5%. The compound further came in with a growth, % of control in [7] of 5.44%. Moreover, the cell viability, % of control (lower = more cytotoxic) in assay [4] was 4.25%. In addition, the viability (% of control) in assay [5] was found to be 2.99%. Also, the Potency entry in assay [6] is “inactive”.
Take `CC(C)c1ccc(Cn2ccc3c4c(N)nc(NC5CC5)nc4ccc32)cc1`: the Potency in [8] was 14.8 µM (active). For the same compound, in assay [9], the remaining parasite growth % (stronger effect = lower value) is -2.55%. For the same compound, in assay [10], the activity, percent of control is -1.01%. For the same compound, the remaining proliferation (% of control), lower = more inhibition in assay [11] was -1.47%. Further, the parasite growth, % of DMSO control in [1] amounted to 4.63%. Further, the parasite growth remaining, % of DMSO control (lower = more inhibition) in [2] came to 6.19%. The parasite growth, % of control (lower = inhibition) in assay [3] came out at 15.1%. For the same compound, the growth, % of control in assay [7] turned out to be 3.42%. In assay [4], the cell viability, % of control (lower = more cytotoxic) came to 3.92%. Moreover, the Potency result in [6] and in assay [12] was “inactive” throughout.
On to `CCn1cc(-c2ccnc3[nH]c(-c4cccc(CN(C)C)c4)cc23)c(-c2ccc(NC(=O)N(C)C)cc2)n1`, for which, in assay [1], the parasite growth, % of DMSO control amounted to 5%. This compound registered a parasite growth remaining, % of DMSO control (lower = more inhibition) in assay [2] of 8.23%. Further, the parasite growth, % of control (lower = inhibition) in assay [3] is 9.35%. Further, the growth, % of control in [7] came out at 5.95%. Further, the cell viability, % of control (lower = more cytotoxic) in assay [4] turned out to be 3.65%. Besides, in assay [5], the viability (% of control) was 2.71%. The Potency result in [6] is “inactive”.
In assay [1], `Nc1ccn([C@@H]2O[C@H](CO)[C@H](O)C2(F)F)c(=O)n1` returned a parasite growth, % of DMSO control of 19.5%. Besides, the parasite growth remaining, % of DMSO control (lower = more inhibition) in assay [2] was 10.3%. Also, the parasite growth, % of control (lower = inhibition) in assay [3] was 8.03%. Moreover, the growth, % of control in assay [7] came to 42.2%. For the same compound, the viability (% of control) in assay [5] amounted to 11.1%. The Potency result in [6] and in assay [12] was “inactive” in each case.
